Results: PubChem BioAssay (NCATS)
Results filed as inconclusive are left out. Activity calls are given as the source filed them. Unless noted, calls follow the shape of the dose curve; as a rule, active = well fitted curve in the direction sought with a large enough effect; inconclusive = small, poorly fitted or top-dose-only effect, or another doubt; inactive = no such curve, though single readings can be large; an effect the other way counts as inactive or inconclusive.

Assays:
[1] = qHTS Assay for Lipid Storage Modulators (AID 1519; calls by dose curve); settings: Drosophila S3 cells, BODIPY lipid droplet/cell ratio, laser cytometry, cells loaded with oleic acid; for activity change, negative = inhibition: at 57.5 µM (top of the series)
Method in brief: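 Cells seeded at 5,000 per well were treated with compounds over a concentration series and loaded with oleic acid (400 uM, as added). Lipid droplet fluorescence (488 nm excitation, 500-530 nm channel) was read by laser-scanning cytometry and normalized to 20 uM Triacsin C.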

[2] = biological target: Lysosomal acid glucosylceramidase (Homo sapiens) (UniProt P04062); test: Glucocerebrosidase-p2 (AID 348; in the data active = potency below about 10 µM; also: potency is read from the fitted curve at half-maximal effect); settings: purified GBA, blue fluorogenic substrate, 40 min
Method in brief: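 Compounds titrated from 0.6 nM upwards against 0.2 nM enzyme in pH 5.9 citric acid/KH2PO4, taurocholate, tween-20; blue fluorogenic substrate 80 uM, 40 min room temperature, stopped and read Ex 365/Em 440 for AC50.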

[3] = AP1 Signaling Pathway (AID 357; active = well fitted curve in either direction with a large enough effect, not every such curve was filed as active; also: % is scaled to controls: 0 for no effect and ±100 for the full control effect); settings: ME-180 AP-1-bla reporter, EGF-induced, beta-lactamase ratio, 5 h; at 7.69 µM (top of the series) unless noted
Method in brief: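 ME-180 cells with beta-lactamase reporter under AP-1 response element, stimulated with EC50 EGF; compounds tested in titration series, 5 h at 37 °C. CCF4 substrate added 2.5 h at room temperature; 460/530 nm emission ratio gave %activity and AC50.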

[4] = NFAT Signaling Pathway (AID 444; active = well fitted curve in either direction with a large enough effect, not every such curve was filed as active;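 also: carbachol stimulus at about its EC50 of 1 µM final; % is scaled to controls: 0 for no effect and ±100 for the full control effect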); settings: Jurkat NFAT-bla M1, carbachol, beta-lactamase ratio, 5 h; at 7.69 µM (top of the series) unless noted
Method in brief: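 Jurkat cells with NFAT-driven β-lactamase reporter and co-expressed M1 receptor, stimulated with carbachol (final 1 uM, ~EC50), compound titration, 5 h at 37 °C. CCF4 loaded 1 h at RT; 460/530 nm ratio gave %activity and AC50.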

[5] = Stat Signaling Pathway (AID 446; active = well fitted curve in either direction with a large enough effect, not every such curve was filed as active;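 also: ME-180 cervical cancer cells given 40 pM IL-6 alongside compound; SIE-controlled beta-lactamase reporter measured as 460/530 nm FRET emission ratio; % is scaled to controls: 0 for no effect and ±100 for the full control effect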); settings: ME-180 SIE beta-lactamase reporter, IL-6 stimulated, 5 h; at 7.69 µM (top of the series) unless noted
Method in brief: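 ME-180 cells carrying a SIE-driven beta-lactamase reporter are stimulated with 40 pM IL-6 for 5 h at 37C in the presence of compound. The 460/530 nm FRET substrate ratio is read after 2.5 h at RT. Data are normalised to 300 pM IL-6 and to 125 nM JAK inhibitor controls.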

[6] = biological target: Glucocorticoid receptor (Homo sapiens) (UniProt P04150); test: GR-GFP Redistribution (AID 450;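 active = compounds whose dose series gives a full or clear partial fitted curve of increased nuclear translocation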; also: potency is read from the fitted curve at half-maximal effect); settings: U2OS GR-GFP nuclear translocation, laser cytometry, 2 h
[7] = biological target: Glucocorticoid receptor (Homo sapiens) (UniProt P04150); test: GR-EFC Redistribution (AID 451; calls by dose curve; also: potency is read from the fitted curve at half-maximal effect); settings: CHO-K1 GR-EFC translocation, beta-gal luminescence, 2 h
Method in brief: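 CHO-K1 cells expressing nuclear EA and GR-ED fragments of b-gal; compounds titrated up to 46 uM final, 2 h at 37 C. GR nuclear translocation read as complemented b-gal luminescence after 1 h RT detection.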

[8] = biological target: Mitogen-activated protein kinase 10 (Mus musculus) (UniProt Q61831); test: JNK3 AlphaScreen Assay (AID 530; active = well fitted curve in either direction with a large enough effect, not every such curve was filed as active;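 also: kinase came from lysate of stimulated human HepG2 cells; signal reports phosphorylation of biotinylated GST-cJun 1-79 at Ser73 with 10 µM ATP; % is scaled to controls: 0 for no effect and ±100 for the full control effect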); settings: JNK3 lysate, c-Jun phosphorylation; series mostly up to 57.1 µM
Method in brief: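 qHTS format: compounds tested as titrations against IL-1beta/TNF-alpha-activated HepG2 lysate JNK3 with biotin-GST-cJun substrate and 10 uM ATP at room temperature. Loss of anti-phospho-cJun AlphaScreen signal indicates inhibition.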

[9] = biological target: Cytochrome P450 3A4 (Homo sapiens) (UniProt P08684); test: qHTS Assay for Activators of Cytochrome P450 3A4 (AID 885); settings: recombinant CYP3A4, Luciferin-PPXE luminescence, 60 min; series mostly up to 57.1 µM; also: nearly all actives have a fitted effect of over 65% in size
Method in brief: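 Human CYP3A4 (20 nM) with Luciferin-PPXE at 25 uM (its KM) in 200 mM KPO4; 10 min compound preincubation, then NADPH regeneration and 60 min reaction at RT. Luciferin read by luminescence; normalized to 57 uM ketoconazole full inhibition.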

[10] = biological target: Ubiquitin carboxyl-terminal hydrolase 1 (Homo sapiens) (UniProt O94782); test: Inhibitors of USP1/UAF1: Pilot qHTS (AID 504865); settings: purified USP1/UAF1, Ub-rhodamine cleavage fluorescence; series mostly up to 54.9 µM;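 also: rhodamine fluorescence freed from ubiquitin-rhodamine substrate followed over time; top concentration of the series differs between compounds; % is scaled to controls: 0 for no effect and ±100 for the full control effect; nearly all actives have a fitted effect of over 35% in size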
Method in brief: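 Kinetic fluorescence assay: 1nM USP1/UAF1, 15 min compound preincubation, then 150nM Ub-Rho; 480/540 nm.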

[11] = biological target: Rap guanine nucleotide exchange factor 3 (Homo sapiens) (UniProt O95398); test: Confirmatory qHTS for agonist of cAMP-regulated guanine nucleotide exchange factor 3 (EPAC1) (AID 1645881); settings: EPAC1 Rap1B BODIPY-GDP exchange fluorescence; series mostly up to 154 µM;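 also: EPAC1 catalysed release of BODIPY-GDP from Rap1B seen as fluorescence loss; 100% = effect of cAMP agonist control; nearly all actives have a fitted effect of over 75% in size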
[12] = Confirmation and Secondary Assay for Modulators of Hemoglobin Beta Chain Splicing at IVS2 654 locus (AID 910); settings: HeLa EGFP-654 splicing reporter, GFP fluorescence, 48 h; series mostly up to 38.3 µM;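 also: HeLa cells stably carrying EGFP split by mutant beta-globin IVS2-654 intron; potency is read from the fitted curve at half-maximal effect; potency of activators that raise GFP signal by restoring correct splicing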
Method in brief: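 HeLa cells stably expressing EGFP interrupted by β-globin IVS2-654 intron, seeded overnight in Opti-MEM/2% FCS, then treated 2 days at 37 °C. Restored splicing read as total peak GFP intensity per well by laser scanning cytometry (488 nm excitation, 500–520 nm emission); 500 nM antisense PNA as control.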

[13] = biological target: Cytochrome P450 1A2 (Homo sapiens) (UniProt P05177); test: p450-cyp1a2 (AID 410; calls by dose curve; also: potency is read from the fitted curve at half-maximal effect); settings: recombinant CYP1A2, luciferin-ME demethylation, luminescence; series mostly up to 57 µM
Method in brief: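 Inhibition was calculated relative to 57 uM furafylline (full inhibition). The reaction used human CYP1A2 at 20nM with Luciferin-ME at its Km, 100uM, driven by an NADPH-regenerating system for 60 min at room temperature.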

[14] = biological target: 3',5'-cyclic-AMP phosphodiesterase 4B (Homo sapiens) (UniProt Q07343); test: qHTS Assay for Inhibitors of PDE-IV (AID 607; active = well fitted activation curve with a large enough effect in the main read-out, with a control signal flat, not every such curve was filed as active; also: % of control where 0% means no effect); settings: HEK293 ACTOne CNG channel cells, membrane potential fluorescence; series mostly up to 22.9 µM
Method in brief: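 HEK293 ACTOne cells with CNG channel (1000/well), endogenous PDE4; membrane potential dye, compounds up to 22.9 uM final. Fluorescence Ex 535/Em 590; RO 20-1724 (100 uM final) as reference.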

[15] = biological target: Cytochrome P450 3A4 (Homo sapiens) (UniProt P08684); test: qHTS Assay for Inhibitors and Substrates of Cytochrome P450 3A4 (AID 884); settings: recombinant CYP3A4, Luciferin-PPXE luminescence; series mostly up to 57.1 µM; also: potency is read from the fitted curve at half-maximal effect; nearly all actives have a fitted effect of over 50% in size
Method in brief: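 20 nM human CYP3A4 with 25 uM Luciferin-PPXE (at KM) in 200 mM KPO4, preincubated 10 min with compound; NADPH regeneration started a 60 min RT reaction. Luciferin detected by luminescence, normalized to 57 uM ketoconazole as full inhibition.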

[16] = qHTS Assay for Identification of Small Molecule Agonists for Hypoxia Response Element Signaling Pathway (AID 914; active = well fitted activation curve with a large enough effect in the signal ratio, with a control signal flat, not every such curve was filed as active; the % refers to the signal ratio; also: potency is read from the fitted curve at half-maximal effect); settings: ME-180 (cervical carcinoma) HRE-bla reporter, beta-lactamase ratio, CoCl2, 17 h; activation: stronger effect = higher value
Method in brief: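 HRE-bla ME-180 assay for agonist-like enhancement of an EC50 CoCl2 stimulus: 17 h at 37 degrees Celsius, CCF4 for 2.5 h, ratiometric 460/530 nm signal converted to %Activity and fitted to AC50.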

[17] = biological target: Dual specificity protein kinase CLK4 (Homo sapiens) (UniProt Q9HAZ1); test: qHTS Assay for Inhibitors of CDC-like Kinase 4 (Kinase-Glo Assay) (AID 1770); settings: recombinant Clk4, Kinase-Glo ATP depletion luminescence; series mostly up to 66.7 µM; also: % is scaled to controls: 0 for no effect and ±100 for the full control effect; nearly all actives have a fitted effect of over 65% in size
Method in brief: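 Inhibition was judged from remaining ATP, measured by Ultra-Glo luciferase bioluminescence after Clk4 (25 nM) had acted on RS peptide at 1 uM ATP for 4.5 hours, room temperature.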

[18] = biological target: Dual specificity protein kinase CLK4 (Homo sapiens) (UniProt Q9HAZ1); test: qHTS Assay for Inhibitors of CDC-like Kinase 4 (ADP-Glo Assay) (AID 1771); settings: recombinant CLK4, ADP-Glo luminescence; series mostly up to 80 µM; also: % is scaled to controls: 0 for no effect and ±100 for the full control effect; nearly all actives have a fitted effect of over 70% in size
Method in brief: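 Kinase reaction: Clk4 at 25 nM, RS repeat peptide substrate at 100 uM, ATP at 1 uM, 1 hr, room temperature. Product ADP detected as luciferase signal via ADP-Glo.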

[19] = biological target: Dual specificity protein kinase CLK4 (Homo sapiens) (UniProt Q9HAZ1); test: qHTS Assay for Inhibitors of CDC-like Kinase 4 (ADP-FP Assay) (AID 1795); settings: Transcreener ADP fluorescence polarization; series mostly up to 50 µM;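 also: recombinant human CLK4 phosphorylating RS repeat peptide at 1 µM ATP; % is scaled to controls: 0 for no effect and ±100 for the full control effect; nearly all actives have a fitted effect of over 60% in size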
Method in brief: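 Inhibition of ADP formation by 6.25 nM Clk4 is measured using 1 uM ATP and 100 uM RS repeat peptide over one hour. Produced ADP displaces a fluorescent tracer from antibody, lowering polarization.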

[20] = measured here: cell count channel max response
[21] = measured here: lipid channel max response

Sequence of Ubiquitin carboxyl-terminal hydrolase 1 (Homo sapiens) (O94782 whole entry, looked up): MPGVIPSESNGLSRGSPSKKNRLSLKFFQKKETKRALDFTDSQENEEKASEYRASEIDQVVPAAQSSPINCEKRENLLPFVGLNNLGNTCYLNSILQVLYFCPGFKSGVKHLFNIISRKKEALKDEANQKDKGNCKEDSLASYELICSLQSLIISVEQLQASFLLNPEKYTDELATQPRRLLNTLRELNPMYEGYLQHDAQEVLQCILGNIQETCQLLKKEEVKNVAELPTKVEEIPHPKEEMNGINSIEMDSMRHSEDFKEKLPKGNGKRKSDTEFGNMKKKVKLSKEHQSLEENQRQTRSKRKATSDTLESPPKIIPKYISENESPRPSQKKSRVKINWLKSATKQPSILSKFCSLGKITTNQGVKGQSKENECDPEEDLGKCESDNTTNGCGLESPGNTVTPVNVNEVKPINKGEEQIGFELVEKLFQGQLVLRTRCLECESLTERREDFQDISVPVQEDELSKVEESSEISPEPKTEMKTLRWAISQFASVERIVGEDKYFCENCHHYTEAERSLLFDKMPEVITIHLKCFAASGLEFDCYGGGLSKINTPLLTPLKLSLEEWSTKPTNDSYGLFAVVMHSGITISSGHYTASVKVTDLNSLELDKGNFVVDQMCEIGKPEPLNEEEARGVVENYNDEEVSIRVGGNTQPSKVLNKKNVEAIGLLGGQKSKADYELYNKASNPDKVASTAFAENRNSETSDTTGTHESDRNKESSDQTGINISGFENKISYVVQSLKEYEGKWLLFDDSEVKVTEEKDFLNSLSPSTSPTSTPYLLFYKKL
Sequence of Cytochrome P450 3A4 (Homo sapiens) (P08684 whole entry, looked up): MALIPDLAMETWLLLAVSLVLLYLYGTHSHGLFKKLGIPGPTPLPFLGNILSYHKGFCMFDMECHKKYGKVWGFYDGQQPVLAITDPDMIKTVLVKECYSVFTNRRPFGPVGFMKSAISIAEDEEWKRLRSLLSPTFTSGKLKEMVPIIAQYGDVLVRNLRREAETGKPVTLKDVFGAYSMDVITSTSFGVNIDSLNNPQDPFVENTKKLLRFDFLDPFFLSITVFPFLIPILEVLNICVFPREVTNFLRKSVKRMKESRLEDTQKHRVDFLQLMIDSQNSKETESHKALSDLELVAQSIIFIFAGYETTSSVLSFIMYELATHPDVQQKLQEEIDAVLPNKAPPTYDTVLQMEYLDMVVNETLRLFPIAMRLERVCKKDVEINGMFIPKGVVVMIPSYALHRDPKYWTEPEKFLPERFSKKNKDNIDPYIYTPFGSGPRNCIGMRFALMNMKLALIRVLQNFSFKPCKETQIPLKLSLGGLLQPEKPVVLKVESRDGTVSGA
Sequence of Cytochrome P450 1A2 (Homo sapiens) (P05177 whole entry, looked up): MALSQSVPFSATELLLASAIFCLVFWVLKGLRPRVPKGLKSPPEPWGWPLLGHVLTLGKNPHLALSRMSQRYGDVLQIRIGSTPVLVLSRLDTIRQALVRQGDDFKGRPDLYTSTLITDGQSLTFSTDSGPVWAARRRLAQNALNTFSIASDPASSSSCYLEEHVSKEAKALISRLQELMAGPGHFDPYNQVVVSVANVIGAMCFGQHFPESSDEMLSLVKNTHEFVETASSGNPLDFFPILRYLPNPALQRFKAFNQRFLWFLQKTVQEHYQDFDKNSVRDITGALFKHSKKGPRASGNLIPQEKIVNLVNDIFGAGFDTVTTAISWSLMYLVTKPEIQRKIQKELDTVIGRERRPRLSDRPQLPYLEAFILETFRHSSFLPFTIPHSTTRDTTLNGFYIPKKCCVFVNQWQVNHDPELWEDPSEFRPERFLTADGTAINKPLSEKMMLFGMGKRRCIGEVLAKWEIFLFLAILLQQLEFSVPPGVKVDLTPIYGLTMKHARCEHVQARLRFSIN
Sequence of Glucocorticoid receptor (Homo sapiens) (P04150 whole entry, looked up, the tested form may be a part): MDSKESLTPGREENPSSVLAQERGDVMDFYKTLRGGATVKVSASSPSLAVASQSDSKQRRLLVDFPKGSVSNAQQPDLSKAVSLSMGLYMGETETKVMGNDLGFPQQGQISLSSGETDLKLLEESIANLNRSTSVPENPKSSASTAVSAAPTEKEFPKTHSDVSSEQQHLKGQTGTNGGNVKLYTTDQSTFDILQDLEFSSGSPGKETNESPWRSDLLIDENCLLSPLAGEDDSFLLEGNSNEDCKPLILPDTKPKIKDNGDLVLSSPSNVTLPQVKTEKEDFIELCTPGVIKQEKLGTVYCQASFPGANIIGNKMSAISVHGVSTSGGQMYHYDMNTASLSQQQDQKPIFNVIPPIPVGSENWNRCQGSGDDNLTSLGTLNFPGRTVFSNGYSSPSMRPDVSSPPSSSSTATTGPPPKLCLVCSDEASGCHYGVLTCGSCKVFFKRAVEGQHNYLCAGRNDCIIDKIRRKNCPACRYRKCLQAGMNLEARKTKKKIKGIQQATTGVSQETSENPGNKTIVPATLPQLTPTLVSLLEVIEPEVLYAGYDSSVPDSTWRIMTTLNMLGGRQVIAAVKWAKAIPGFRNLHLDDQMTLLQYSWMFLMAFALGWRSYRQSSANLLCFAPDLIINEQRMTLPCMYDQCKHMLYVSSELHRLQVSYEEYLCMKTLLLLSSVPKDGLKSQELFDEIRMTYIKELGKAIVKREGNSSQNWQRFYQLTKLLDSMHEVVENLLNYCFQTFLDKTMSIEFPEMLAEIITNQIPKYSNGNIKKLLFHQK
Sequence of Lysosomal acid glucosylceramidase (Homo sapiens) (P04062 whole entry, looked up): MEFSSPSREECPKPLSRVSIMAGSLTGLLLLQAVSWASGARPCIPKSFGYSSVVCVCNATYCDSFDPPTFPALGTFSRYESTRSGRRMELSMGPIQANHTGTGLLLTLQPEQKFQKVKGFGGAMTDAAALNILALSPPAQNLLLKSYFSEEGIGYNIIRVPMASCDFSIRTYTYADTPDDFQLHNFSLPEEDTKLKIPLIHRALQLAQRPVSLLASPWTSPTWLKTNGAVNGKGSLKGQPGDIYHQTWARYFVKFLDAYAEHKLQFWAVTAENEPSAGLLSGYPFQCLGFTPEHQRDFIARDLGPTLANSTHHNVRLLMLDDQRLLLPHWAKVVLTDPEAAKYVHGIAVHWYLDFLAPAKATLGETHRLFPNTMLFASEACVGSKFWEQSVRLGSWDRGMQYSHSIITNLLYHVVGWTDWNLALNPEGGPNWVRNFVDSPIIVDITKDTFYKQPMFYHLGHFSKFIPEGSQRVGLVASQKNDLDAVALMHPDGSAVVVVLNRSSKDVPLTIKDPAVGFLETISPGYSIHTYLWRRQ
Sequence of Dual specificity protein kinase CLK4 (Homo sapiens) (Q9HAZ1 whole entry, looked up): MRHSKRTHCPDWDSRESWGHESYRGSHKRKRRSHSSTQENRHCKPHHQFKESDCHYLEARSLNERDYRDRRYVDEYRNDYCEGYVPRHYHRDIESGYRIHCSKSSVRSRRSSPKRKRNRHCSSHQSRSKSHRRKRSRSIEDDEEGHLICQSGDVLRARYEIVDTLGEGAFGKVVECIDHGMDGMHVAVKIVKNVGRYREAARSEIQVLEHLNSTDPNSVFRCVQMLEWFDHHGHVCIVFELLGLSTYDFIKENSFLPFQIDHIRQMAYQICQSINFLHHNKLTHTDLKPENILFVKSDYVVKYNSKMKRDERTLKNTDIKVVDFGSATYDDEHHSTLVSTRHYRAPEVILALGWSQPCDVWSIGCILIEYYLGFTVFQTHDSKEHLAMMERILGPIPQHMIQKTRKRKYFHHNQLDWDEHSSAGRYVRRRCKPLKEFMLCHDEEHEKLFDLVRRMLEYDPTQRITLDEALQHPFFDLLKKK
Sequence of 3',5'-cyclic-AMP phosphodiesterase 4B (Homo sapiens) (Q07343 whole entry, looked up): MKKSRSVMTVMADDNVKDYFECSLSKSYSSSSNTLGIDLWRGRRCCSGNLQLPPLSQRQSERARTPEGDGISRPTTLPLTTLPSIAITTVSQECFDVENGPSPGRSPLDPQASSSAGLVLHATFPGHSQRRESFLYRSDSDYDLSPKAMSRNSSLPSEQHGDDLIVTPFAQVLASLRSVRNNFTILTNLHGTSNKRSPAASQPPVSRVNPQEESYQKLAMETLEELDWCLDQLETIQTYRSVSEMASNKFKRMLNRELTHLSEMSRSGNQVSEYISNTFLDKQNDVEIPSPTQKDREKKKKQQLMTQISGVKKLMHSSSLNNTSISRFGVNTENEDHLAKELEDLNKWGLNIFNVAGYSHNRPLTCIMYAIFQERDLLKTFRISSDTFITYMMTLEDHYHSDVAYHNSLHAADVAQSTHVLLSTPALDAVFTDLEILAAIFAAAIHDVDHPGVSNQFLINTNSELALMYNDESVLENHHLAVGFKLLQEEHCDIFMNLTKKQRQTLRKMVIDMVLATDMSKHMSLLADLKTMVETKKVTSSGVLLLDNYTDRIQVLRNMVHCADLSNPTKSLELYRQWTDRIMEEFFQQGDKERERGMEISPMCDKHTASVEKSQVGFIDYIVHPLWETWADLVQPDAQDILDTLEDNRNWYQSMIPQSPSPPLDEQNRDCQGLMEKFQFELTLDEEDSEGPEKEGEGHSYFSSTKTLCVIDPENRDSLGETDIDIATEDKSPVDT

CN(C)CCCO[C@H]1C([C@H](O)CO)O[C@@H]2OC(C)(C)O[C@@H]21 (some centres undefined)
activity change, negative = inhibition [1]: 1.15% (inactive) | max response [1, 20]: 19.8% | max response [1, 21]: 24%

COc1ccccc1CNc1ncncc1-c1ccccc1OC
Potency [2]: > 11.4 µM (inactive) | activity change, negative = inhibition [3]: -8.41% (inactive) | activity change, negative = inhibition [4]: -16.1% (inactive) | activity, negative = inhibition [5]: -9.32% (inactive) | Potency [6]: > 46 µM (inactive) | Potency [7]: > 46 µM (inactive) | Potency [8]: inactive | Potency [9]: inactive | activity change, negative = inhibition [1]: 6.17% (inactive) | max response [1, 20]: 3.98% | max response [1, 21]: 9.74% | Potency [10]: inactive | Potency [11]: inactive

COC(=O)[C@@H]1C2CC3c4[nH]c5cc(OC)ccc5c4CCN3CC2C[C@H](OC(=O)c2cc(OC)c(OC)c(OC)c2)C1OC (some centres undefined)
Potency [9]: inactive | Potency [12]: 15.8 µM (active) | activity change, negative = inhibition [1]: -8.88% (inactive) | max response [1, 20]: 3.77% | max response [1, 21]: -5.55% | Potency [11]: inactive

FC(F)(F)c1ccccc1-c1cncnc1NCCN1CCOCC1
Potency [2]: > 11.4 µM (inactive) | Potency [13]: 2.51 µM (active) | activity, negative = inhibition [5]: -11.6% (inactive) | Potency [6]: > 46 µM (inactive) | Potency [7]: > 46 µM (inactive) | Potency [8]: inactive | Potency [14]: inactive | Potency [15]: 0.794 µM (active) | Potency [9]: inactive | Potency [16]: 2.51 µM (active) | activity change, negative = inhibition [1]: -3.84% (inactive) | max response [1, 20]: 15.3% | max response [1, 21]: 13.3% | Potency [17]: inactive | Potency [18]: inactive | Potency [19]: inactive | Potency [10]: inactive

COc1ccc(Oc2ncc3nc(-c4ccc(Cl)cc4)c(=O)n(C4CC4)c3n2)cc1
Potency [2]: > 11.4 µM (inactive) | activity change, negative = inhibition [3]: -19.7% (inactive) | activity change, negative = inhibition [4]: 2.73% (inactive) | activity, negative = inhibition [5]: -1.97% (inactive) | Potency [6]: > 9.22 µM (inactive) | Potency [7]: > 46 µM (inactive) | Potency [8]: inactive | activity change, negative = inhibition [1]: 4.67% (inactive) | max response [1, 20]: -1.25% | max response [1, 21]: 5.63% | Potency [17]: inactive | Potency [18]: inactive | Potency [19]: inactive | Potency [10]: inactive

CN1CCN(c2ncc3nc(-c4cc(F)cc(F)c4)c(=O)n(CCC#N)c3n2)CC1
Potency [2]: > 11.4 µM (inactive) | Potency [13]: 15.8 µM (active) | Potency [6]: > 9.22 µM (inactive) | Potency [7]: > 46 µM (inactive) | Potency [8]: inactive | Potency [14]: inactive | Potency [9]: inactive | Potency [16]: 3.16 µM (active) | activity change, negative = inhibition [1]: 1.36% (inactive) | max response [1, 20]: 25.2% | max response [1, 21]: 26.1% | Potency [17]: inactive | Potency [18]: inactive | Potency [19]: inactive | Potency [10]: inactive

CN(C)Cc1ccccc1-c1nccc(Nc2ccc(F)cc2)n1
Potency [2]: 10.8 µM (inactive) | activity change, negative = inhibition [3]: 7.82% (inactive) | Potency [13]: 3.16 µM (active) | activity change, negative = inhibition [4]: -13.9% (inactive) | activity, negative = inhibition [5]: -5.3% (inactive) | Potency [6]: > 46 µM (inactive) | Potency [7]: > 46 µM (inactive) | Potency [8]: inactive | Potency [9]: inactive | activity change, negative = inhibition [1]: 5.52% (inactive) | max response [1, 20]: 21.6% | max response [1, 21]: 26.6% | Potency [17]: inactive | Potency [18]: inactive | Potency [19]: inactive | Potency [10]: inactive
